Test results as given in PubChem BioAssay (NCATS).
Results filed as inconclusive are left out. Activity calls are given as the source filed them. Calls come from the whole dose curve; as a rule, active = well fitted inhibition curve with a large enough effect; inconclusive = small, poorly fitted or top-dose-only effect; inactive = flat fitted curve, though single readings scatter.

Test system: HEK293T
Experiment: qHTS assay to identify novel small-molecules to repurpose for Merkel cell carcinoma treatment (AID 1296009); note: nearly all actives have a fitted effect of over 60% in size
Details: MCC and control cell lines, CellTiter-Glo viability, 72 h; at 44.8 µM (top of the series) unless noted
Summary of the method: (§1)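 Luminescence from CellTiter-Glo, read 10 min after addition at room temperature, reported viability following a 72 hr, 37 degree celsius treatment with NPC or MIPE compounds in titration; values normalized to plate controls.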
% is set by controls: 0 for no effect and ±100 for the full control effect.

SMILES | outcome
CCC(C)C(C)(COC(N)=O)COC(N)=O (stereo unspecified) | inactive
NCCc1ccc(O)cc1 | inactive
CCC(C)(C)c1ccc(O)cc1 | inactive
CN1C(=O)NC(=O)C(C)(C2=CCCCC2)C1=O (stereo unspecified) | inactive
CCC1(c2ccc(N)cc2)CCC(=O)NC1=O (stereo unspecified) | inactive
CC(=O)NC1CCSC1=O (stereo unspecified) | inactive
COC(=O)C(Cl)C(=O)OC | inactive

Test system: MCC-13
Experiment: as above
Details: MCC and control cell lines, CellTiter-Glo viability, 72 h; series mostly up to 46 µM; activity change, negative = cytotoxicity: at the top concentration
Summary of the method: as §1

SMILES | activity change, negative = cytotoxicity | outcome
CC(Cc1ccccc1)N(C)Cc1ccco1 (stereo unspecified) | 4.82% (inactive) | –
CCC1(c2ccccc2)C(=O)N(COC)C(=O)N(COC)C1=O | 13.1% (inactive) | –
C[C@]12CCC(=O)C=C1CC[C@@H]1[C@@H]2CC[C@]2(C)C(=O)CC[C@@H]12 | -14.4% (inactive) | –
C[C@](O)(CS(=O)(=O)c1ccc(F)cc1)C(=O)Nc1ccc(C#N)c(C(F)(F)F)c1 | -15.8% (inactive) | –
c1ccc2c(c1)sc1ccccc12 | 3.69% (inactive) | –
CCN[C@@H](C)Cc1cccc(C(F)(F)F)c1 | 14.5% (inactive) | –
CCCOC(=O)c1cncn1C(C)c1ccccc1 (stereo unspecified) | 1.89% (inactive) | –
CNC(C)(C)Cc1ccccc1 | 17.2% (inactive) | –
c1ccc(CN2CCNCC2)cc1 | -4.82% [at 155 µM] (inactive) | –
O=C(Nc1ccc(Br)cc1)c1cc(Br)cc(Br)c1O | -3.54% (inactive) | –
COC1CC(=C(c2cccs2)c2cccs2)C[N+](C)(C)C1 (stereo unspecified) | 4.33% (inactive) | –
CNCC(=O)c1ccc(O)c(O)c1 | 2.11% (inactive) | –
O=c1[nH]oc2c1CCNC2 | -16.4% (inactive) | –
CN1CCC(O)(c2ccc(F)cc2)C(C(=O)c2ccc(F)cc2)C1 (stereo unspecified) | 2.42% (inactive) | –
CCC(C)C(C)(COC(N)=O)COC(N)=O (stereo unspecified) | 5.61% (inactive) | –
c1ccc(N2CCNCC2)cc1 | 18% (inactive) | –
COc1cccc(C(=O)CCN[C@@H](C)[C@H](O)c2ccccc2)c1 | -5.65% (inactive) | –
NC1=NC(=O)C(c2ccccc2)O1 (stereo unspecified) | 9.35% (inactive) | –
CCN(CCO)CCn1c(Cc2ccccc2)nc2c1c(=O)n(C)c(=O)n2C | 16.8% (inactive) | –
CCN[C@H](C)Cc1cccc(C(F)(F)F)c1 | -4.38% [at 92.7 µM] (inactive) | –

SMILES | activity change, negative = cytotoxicity | outcome
CC(Cc1ccccc1)NCCn1cnc2c1c(=O)n(C)c(=O)n2C (stereo unspecified) | -3.39% [at 92.7 µM] (inactive) | –
C[C@]12CCC(=O)C=C1CC[C@@H]1[C@@H]2CC[C@@]2(C)[C@H]1CC[C@]2(C)O | -12.6% (inactive) | –
NCCc1ccc(O)cc1 | 12.2% (inactive) | –
CCC(C)(C)c1ccc(O)cc1 | 8.95% (inactive) | –
CC(C)=CC1C(C(=O)OCN2C(=O)C3=C(CCCC3)C2=O)C1(C)C (stereo unspecified) | -1.37% (inactive) | –
C=C(C)[C@H]1CN[C@H](C(=O)O)[C@H]1CC(=O)O | 8.04% (inactive) | –
CC(C(=O)c1ccccc1)N(C)C (stereo unspecified) | 12.3% (inactive) | –
CN1C(=O)NC(=O)C(C)(C2=CCCCC2)C1=O (stereo unspecified) | 1.27% (inactive) | –
CC[N+]1(CC)CCC(OC(=O)C(O)(c2ccccc2)c2ccccc2)C1 (stereo unspecified) | 8.35% (inactive) | –
Nc1ccccc1C(=O)O | 17.1% (inactive) | –
CCN(CC)CCc1c[nH]c2ccccc12 | -9.11% [at 155 µM] (inactive) | –
CCC1(c2ccc(N)cc2)CCC(=O)NC1=O (stereo unspecified) | – | inactive
O=C(CCCN1CCC2(CC1)C(=O)NCN2c1ccccc1)c1ccc(F)cc1 | -10.7% (inactive) | –
CC(=O)NC1CCSC1=O (stereo unspecified) | -0.681% (inactive) | –
O=C1CN=C(c2ccccc2)c2cc([N+](=O)[O-])ccc2N1 | -15.3% (inactive) | –
O=P1(N(CCCl)CCCl)NCCCO1 (stereo unspecified) | – | inactive
COC(=O)C(Cl)C(=O)OC | 5.76% (inactive) | –
O=C(N/N=C/c1ccc([N+](=O)[O-])o1)c1cc([N+](=O)[O-])cc([N+](=O)[O-])c1O | 3.18% (inactive) | –
CC1(C)C(C=C(Cl)Cl)C1C(=O)OC(C#N)c1cccc(Oc2ccccc2)c1 (stereo unspecified) | 16% (inactive) | –
